# Measured values reported in article PMC7862700, “An all-to-all approach to the identification of sequence-specific readers for epigenetic DNA modifications on cytosine”.
# What was measured:
# Test in all cases: DAPPL (digital affinity profiling via proximity ligation, sequencing); 10 mM Tris-HCl pH 7.5, 50 mM NaCl, 1 mM DTT, 4% glycerol, room temperature, 30 min; GST-TFs on glutathione beads, 16-mer random dsDNA library, 0.1% formaldehyde crosslink after washing; high values mean tight binding
# FEV = target: T1, FEV (Homo sapiens, UniProt Q99581 1-238); conditions: protein: recombinant; tags: N-terminal GST; dsDNA, one strand shown
# T1 sequence: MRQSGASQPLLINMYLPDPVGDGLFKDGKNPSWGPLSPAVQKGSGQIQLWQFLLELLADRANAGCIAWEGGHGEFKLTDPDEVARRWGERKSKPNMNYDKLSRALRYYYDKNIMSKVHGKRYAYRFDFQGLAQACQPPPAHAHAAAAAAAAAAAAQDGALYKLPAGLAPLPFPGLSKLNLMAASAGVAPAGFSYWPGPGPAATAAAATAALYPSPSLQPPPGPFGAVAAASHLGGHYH
# Procedure, shortened: (§1)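 Binding signal is each hexamer's read frequency for a factor divided by its frequency in the tag-only sample. The factors were GST-fused human transcription factors from yeast, captured on glutathione beads, DNA-barcoded and pooled with that sample. Pools were incubated with 200 nmole of a random double-stranded 16-mer DNA library in Tris/NaCl/DTT/glycerol buffer at room temperature for 30 min, then washed, crosslinked with 0.1% formaldehyde, proximity-ligated with BsaI/T4 ligase (1 h, 37 °C), PCR-amplified and sequenced on an Illumina NextSeq500.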
# ETV5 = ETV5 (Homo sapiens, UniProt P41161 1-510); conditions: protein: recombinant; tags: N-terminal GST; dsDNA, one strand shown
# Procedure, shortened: as §1
# HSF1 = HSF1 (Homo sapiens, UniProt Q00613 1-529); conditions: protein: recombinant; tags: N-terminal GST; chain copies: 3; dsDNA, one strand shown
# Procedure, shortened: as §1
# SPIC = target: T2, SPIC (Homo sapiens, UniProt Q8N5J4 1-248); conditions: protein: recombinant; tags: N-terminal GST; dsDNA, one strand shown
# T2 sequence: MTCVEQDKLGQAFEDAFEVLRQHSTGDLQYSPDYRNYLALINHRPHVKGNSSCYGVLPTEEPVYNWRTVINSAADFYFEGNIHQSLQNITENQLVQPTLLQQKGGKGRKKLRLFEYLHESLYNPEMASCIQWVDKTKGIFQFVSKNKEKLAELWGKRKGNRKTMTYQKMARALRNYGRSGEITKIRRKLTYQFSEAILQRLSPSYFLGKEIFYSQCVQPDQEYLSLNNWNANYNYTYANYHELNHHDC
# Procedure, shortened: as §1
# ELF4 = ELF4 (Homo sapiens, UniProt Q99607 1-663); conditions: protein: recombinant; tags: N-terminal GST; dsDNA, one strand shown
# Procedure, shortened: as §1
# ELK4 = target: T3, ELK4 (Homo sapiens, UniProt P28324-2 1-405); conditions: protein: recombinant; tags: N-terminal GST; dsDNA, one strand shown
# T3 sequence: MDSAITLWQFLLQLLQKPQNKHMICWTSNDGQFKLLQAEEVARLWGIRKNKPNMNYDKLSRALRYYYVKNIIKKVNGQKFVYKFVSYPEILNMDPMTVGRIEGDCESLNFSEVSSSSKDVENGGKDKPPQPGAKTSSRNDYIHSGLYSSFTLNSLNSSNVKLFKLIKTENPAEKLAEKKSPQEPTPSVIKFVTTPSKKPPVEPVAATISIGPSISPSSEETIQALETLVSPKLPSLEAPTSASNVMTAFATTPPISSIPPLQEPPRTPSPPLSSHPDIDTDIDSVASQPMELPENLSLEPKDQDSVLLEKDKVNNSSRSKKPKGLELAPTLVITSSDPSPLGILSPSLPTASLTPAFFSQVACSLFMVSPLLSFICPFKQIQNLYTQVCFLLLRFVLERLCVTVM
# Procedure, shortened: as §1
# ETV2 = target: T4, ETV2 (Homo sapiens, UniProt O00321 1-342); conditions: protein: recombinant; tags: N-terminal GST; dsDNA, one strand shown
# T4 sequence: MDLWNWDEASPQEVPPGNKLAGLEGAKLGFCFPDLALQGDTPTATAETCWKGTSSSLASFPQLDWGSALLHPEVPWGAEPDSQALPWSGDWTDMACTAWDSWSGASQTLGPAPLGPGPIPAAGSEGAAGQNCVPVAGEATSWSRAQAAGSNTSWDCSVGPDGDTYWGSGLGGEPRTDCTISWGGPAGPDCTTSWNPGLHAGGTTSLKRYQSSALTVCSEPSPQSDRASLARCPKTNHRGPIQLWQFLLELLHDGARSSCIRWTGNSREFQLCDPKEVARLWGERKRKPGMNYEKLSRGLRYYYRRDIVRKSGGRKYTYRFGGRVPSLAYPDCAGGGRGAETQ
# Procedure, shortened: as §1
# ELF3 = target: T5, ELF3 (Homo sapiens, UniProt P78545 1-371); conditions: protein: recombinant; tags: N-terminal GST; dsDNA, one strand shown
# T5 sequence: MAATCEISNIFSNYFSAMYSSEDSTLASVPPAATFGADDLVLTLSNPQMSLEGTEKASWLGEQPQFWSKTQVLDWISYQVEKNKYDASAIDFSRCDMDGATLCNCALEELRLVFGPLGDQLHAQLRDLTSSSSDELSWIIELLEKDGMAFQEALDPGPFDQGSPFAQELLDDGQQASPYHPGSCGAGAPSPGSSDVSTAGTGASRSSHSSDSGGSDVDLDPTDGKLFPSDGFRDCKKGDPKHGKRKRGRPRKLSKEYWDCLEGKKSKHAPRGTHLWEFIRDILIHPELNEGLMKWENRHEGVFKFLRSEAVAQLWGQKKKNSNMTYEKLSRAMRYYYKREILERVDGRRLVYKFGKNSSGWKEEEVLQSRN
# Procedure, shortened: as §1
# CRX = CRX (Homo sapiens, UniProt O43186 1-299); conditions: protein: recombinant; tags: N-terminal GST; dsDNA, one strand shown
# Procedure, shortened: as §1
# ETV1 = ETV1 (Homo sapiens, UniProt P50549 1-477); conditions: protein: recombinant; tags: N-terminal GST; dsDNA, one strand shown
# Procedure, shortened: as §1
# Sequence of ETV1 (P50549 whole entry): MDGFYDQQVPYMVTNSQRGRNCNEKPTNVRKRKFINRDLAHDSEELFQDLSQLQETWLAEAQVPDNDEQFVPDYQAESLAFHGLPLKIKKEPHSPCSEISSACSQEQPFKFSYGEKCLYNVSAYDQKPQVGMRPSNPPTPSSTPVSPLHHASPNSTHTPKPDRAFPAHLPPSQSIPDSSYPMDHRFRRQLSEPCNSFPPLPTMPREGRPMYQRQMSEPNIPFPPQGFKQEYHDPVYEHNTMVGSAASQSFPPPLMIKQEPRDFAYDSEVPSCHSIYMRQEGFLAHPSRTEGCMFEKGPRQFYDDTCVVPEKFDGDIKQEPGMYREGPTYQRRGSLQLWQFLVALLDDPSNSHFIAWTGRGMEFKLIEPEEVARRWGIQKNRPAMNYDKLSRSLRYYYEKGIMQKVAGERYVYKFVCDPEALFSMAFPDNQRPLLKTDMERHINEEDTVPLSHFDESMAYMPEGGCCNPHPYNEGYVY
# Sequence of CRX (O43186 whole entry): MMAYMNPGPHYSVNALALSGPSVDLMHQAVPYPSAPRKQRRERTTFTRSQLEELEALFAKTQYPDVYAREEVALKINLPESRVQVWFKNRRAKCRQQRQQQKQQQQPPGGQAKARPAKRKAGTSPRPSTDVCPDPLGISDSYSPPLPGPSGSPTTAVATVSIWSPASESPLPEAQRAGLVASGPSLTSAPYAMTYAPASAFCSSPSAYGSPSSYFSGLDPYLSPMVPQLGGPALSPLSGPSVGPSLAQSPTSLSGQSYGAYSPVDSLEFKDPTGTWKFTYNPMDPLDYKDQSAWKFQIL
# Sequence of ELF4 (Q99607 whole entry): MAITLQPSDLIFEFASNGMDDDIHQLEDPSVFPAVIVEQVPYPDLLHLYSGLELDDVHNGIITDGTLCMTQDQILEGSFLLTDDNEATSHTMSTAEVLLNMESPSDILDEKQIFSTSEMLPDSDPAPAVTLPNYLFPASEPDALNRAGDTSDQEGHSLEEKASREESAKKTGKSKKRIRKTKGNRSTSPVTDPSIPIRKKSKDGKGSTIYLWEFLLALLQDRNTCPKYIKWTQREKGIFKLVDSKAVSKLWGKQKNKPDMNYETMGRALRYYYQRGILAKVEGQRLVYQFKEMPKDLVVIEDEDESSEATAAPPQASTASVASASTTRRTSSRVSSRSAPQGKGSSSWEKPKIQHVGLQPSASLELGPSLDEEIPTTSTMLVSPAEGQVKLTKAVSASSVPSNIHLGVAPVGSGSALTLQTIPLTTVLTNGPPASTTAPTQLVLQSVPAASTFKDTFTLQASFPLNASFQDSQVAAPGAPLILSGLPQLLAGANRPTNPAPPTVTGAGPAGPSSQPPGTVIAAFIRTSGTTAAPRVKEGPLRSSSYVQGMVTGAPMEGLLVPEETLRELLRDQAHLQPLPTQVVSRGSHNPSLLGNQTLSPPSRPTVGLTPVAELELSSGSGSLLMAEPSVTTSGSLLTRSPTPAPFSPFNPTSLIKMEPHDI
# Sequence of HSF1 (Q00613 whole entry): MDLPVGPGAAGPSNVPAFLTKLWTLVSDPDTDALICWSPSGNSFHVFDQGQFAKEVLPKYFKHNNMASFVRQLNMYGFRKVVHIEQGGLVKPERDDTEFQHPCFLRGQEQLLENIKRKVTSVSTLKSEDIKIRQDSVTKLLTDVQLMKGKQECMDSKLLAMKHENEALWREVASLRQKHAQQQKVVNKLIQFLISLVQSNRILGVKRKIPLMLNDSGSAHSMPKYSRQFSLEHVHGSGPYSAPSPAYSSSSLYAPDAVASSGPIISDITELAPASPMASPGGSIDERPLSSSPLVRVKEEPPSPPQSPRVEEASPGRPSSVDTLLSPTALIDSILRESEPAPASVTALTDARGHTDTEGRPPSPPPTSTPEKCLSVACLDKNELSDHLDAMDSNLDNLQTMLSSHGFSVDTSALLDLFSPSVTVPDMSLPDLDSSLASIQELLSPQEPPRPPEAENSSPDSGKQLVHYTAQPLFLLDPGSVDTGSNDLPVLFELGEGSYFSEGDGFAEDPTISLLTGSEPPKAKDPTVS
# Sequence of ETV5 (P41161 whole entry): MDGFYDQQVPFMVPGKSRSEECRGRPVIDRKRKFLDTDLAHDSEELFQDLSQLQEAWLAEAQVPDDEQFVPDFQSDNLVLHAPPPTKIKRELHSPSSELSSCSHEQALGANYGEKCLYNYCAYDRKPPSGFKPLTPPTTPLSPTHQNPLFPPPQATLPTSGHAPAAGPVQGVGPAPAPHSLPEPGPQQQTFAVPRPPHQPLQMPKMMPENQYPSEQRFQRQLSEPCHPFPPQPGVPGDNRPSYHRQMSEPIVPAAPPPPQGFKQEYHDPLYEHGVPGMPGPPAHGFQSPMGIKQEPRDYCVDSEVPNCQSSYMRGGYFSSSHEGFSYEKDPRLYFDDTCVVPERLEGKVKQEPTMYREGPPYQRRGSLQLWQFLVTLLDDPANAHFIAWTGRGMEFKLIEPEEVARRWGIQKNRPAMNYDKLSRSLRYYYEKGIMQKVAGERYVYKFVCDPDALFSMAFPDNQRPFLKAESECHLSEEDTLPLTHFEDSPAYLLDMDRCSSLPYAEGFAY
sequence,measurement,setting,value
GGAATT,binding signal,FEV,"1.17 fold enrichment (6-mer frequency, TF over GST control)"
same,binding signal,ETV5,"1.21 fold enrichment (6-mer frequency, TF over GST control)"
same,binding signal,HSF1,"1.45 fold enrichment (6-mer frequency, TF over GST control)"
same,binding signal,SPIC,"1.11 fold enrichment (6-mer frequency, TF over GST control)"
same,binding signal,ELF4,"1.07 fold enrichment (6-mer frequency, TF over GST control)"
same,binding signal,ELK4,"1.1 fold enrichment (6-mer frequency, TF over GST control)"
same,binding signal,ETV2,"1.13 fold enrichment (6-mer frequency, TF over GST control)"
same,binding signal,ELF3,"1.12 fold enrichment (6-mer frequency, TF over GST control)"
same,binding signal,CRX,"1.46 fold enrichment (6-mer frequency, TF over GST control)"
same,binding signal,ETV1,"1.18 fold enrichment (6-mer frequency, TF over GST control)"
